Assay results reported in PubChem BioAssay AID588675 (Johns Hopkins Ion Channel Center, 2011).
Screen size: about 310,000 compounds; about 1,900 (0.61%) were called active.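 The calls were made as follows: active = plate-corrected calcium response at least 3 library SD above typical, normal starting fluorescence, not activating the receptor alone; inactive = the rest.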 Shown is part of a subset that was picked to be rich in actives.

Biological target: Mas-related G-protein coupled receptor member X1 (Homo sapiens) (UniProt Q96LB2)
Sequence (Q96LB2 whole entry, looked up): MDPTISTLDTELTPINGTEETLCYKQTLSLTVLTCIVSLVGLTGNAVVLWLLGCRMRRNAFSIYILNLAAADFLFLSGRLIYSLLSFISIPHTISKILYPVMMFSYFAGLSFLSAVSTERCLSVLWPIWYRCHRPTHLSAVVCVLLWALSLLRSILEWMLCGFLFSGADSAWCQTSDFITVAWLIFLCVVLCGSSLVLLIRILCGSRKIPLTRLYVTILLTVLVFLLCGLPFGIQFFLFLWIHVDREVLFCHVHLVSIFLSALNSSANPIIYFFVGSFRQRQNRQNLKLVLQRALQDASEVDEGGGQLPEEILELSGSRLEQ
Assay: allosteric enhancers of human MrgX1 signaling – HEK293 cells, Fluo-4 calcium flux, primary screen (AID 588675);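 also: compound read alongside a low EC10 to EC30 dose of BAM8-22 agonist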;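 as to B-score: peak minus trough fluorescence over baseline measured at the second addition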
Conditions: MrgX1-HEK293, Fluo-4 calcium flux, FDSS, at 10 µM; hits give high values

Compound	B-score
Cc1ccc(S(=O)(=O)N(C)c2nc3ccccc3n3c(C(C)C)nnc23)cc1	6.54 (active)
Cc1cc(/C=C2\SC(=O)N(C)C2=O)c(C)n1-c1cccc(C(=O)O)c1	inactive
CCOC(=O)c1cnc2ccc(F)cc2c1Nc1ccc2c(c1)OCCO2	inactive
COc1cccc(OC)c1C(=O)OCC(=O)/C(C#N)=C(\C)N	inactive
Cc1cccc(NC(=O)C(C)N2C(=O)C3C4CC(C(Br)C4Br)C3C2=O)c1 (configuration not stated)	9.03 (active)
Cc1cc(C(=O)N2CCC(C(=O)O)CC2)c(C(F)(F)F)o1	inactive
Cc1cccc(C(=O)OCC(=O)Nc2ccc(F)cc2)c1	inactive
COc1ccc(-c2cc(C(F)(F)F)nc(S(C)(=O)=O)n2)cc1OC	8.21 (active)
Cc1ccc(NC(=O)Nc2ccc3oc(C)nc3c2)cc1	inactive
COc1cc(C(=O)NCc2cc3cc(Cl)ccc3n2C)cc(OC)c1OC	inactive
COc1ccc(OC)c(C(=O)c2ccc(Cl)cc2)c1	inactive
COc1ccc(F)c(-c2nc(CN3CCC(c4ccccc4)CC3)c(C)o2)c1	inactive
CCCCCCSc1ccc([C@@H]2[C@@H]3C(=O)N(CC)C(=O)[C@@H]3[C@]3(C(=O)OC)CCCCN23)cc1OC	inactive
CCOC(=O)c1cn(Cc2cccc(C)c2)nn1	inactive
CCCC(=O)Nc1ncnc2c1ncn2[C@@H]1O[C@@H]2OP(=O)(O)OC[C@H]2[C@H]1OC(=O)CCC	inactive
COC(=O)Cn1c(O)c(N=NC(=O)OC)c2ccccc21	7.73 (active)
CC1CCN(S(=O)(=O)c2ccc3[nH]c(=O)ccc3c2)CC1	inactive
COc1ccc(-c2cc(C(=O)NC(Cc3c[nH]c4ccccc34)C(=O)O)c(C)o2)cc1OC (configuration not stated)	inactive
O=C(Nc1ccccc1N1CCN(c2ccccc2)CC1)c1cccc(F)c1	inactive
CC(=O)N/N=C/c1cc2c(cc1[N+](=O)[O-])OCO2	inactive
CNCC(O)c1ccc(O)c(O)c1 (configuration not stated)	inactive
COc1cc(Nc2nc3ccc(Cl)cc3n3cnnc23)cc(OC)c1OC	inactive
CCOC(=O)c1ccc(-c2ccc(C(=O)Nc3cccnc3)o2)cc1	inactive
COC(=O)c1ccc(/C=N/NC(=O)C(=O)N2CCCCCC2)cc1	inactive
COc1ccccc1CN(C)C(=O)c1cc2ccccc2o1	inactive
CC(C)(C)c1nc2ccccc2c(=O)n1N1C(=O)c2ccccc2C1=O	inactive

Compound	B-score
O=C(Nc1ncc([N+](=O)[O-])s1)C1COc2ccccc2O1 (configuration not stated)	inactive
CC1(C)CC(=O)CC2(C1)NCC(c1ccccc1Cl)c1c2[nH]c2ccccc12 (configuration not stated)	13.7 (active)
O=C(Oc1ccc(-c2nnco2)cc1)c1ccc(F)c(S(=O)(=O)N2CCOCC2)c1	inactive
Cc1ccc(S(=O)(=O)N2CCC(C(=O)NCCC3=CCCCC3)CC2)cc1C	inactive
CC1CN(S(=O)(=O)c2cccc(C(F)(F)F)c2)CN1C(=O)N1CCOCC1 (configuration not stated)	inactive
COCCOCCn1cnc2ccccc21	inactive
CC(C)=CCC/C(C)=C/C(=O)O	inactive
Cc1coc2c(O)cc3c(c12)OC1(N2CCCCC2)C(=O)NCCCC31 (configuration not stated)	inactive
Nc1cc(OC(=O)c2ccccc2Br)nn1S(=O)(=O)c1ccccc1	7.83 (active)
COc1cccc(CN(C)CC(O)COC(c2ccccc2)c2ccccc2C)c1 (configuration not stated)	inactive
COc1ccc(C(=O)C2CCCN(C(=O)c3cc4nc(C)cc(C)n4n3)C2)cc1F (configuration not stated)	inactive
C=CCOc1ccccc1NC(=O)CN1C(=O)CNC1=O	inactive
COc1ccc(CCNC(=O)C(Sc2ccccn2)c2ccccc2)cc1OC (configuration not stated)	8.72 (active)
O=C(c1ccc(OC2CCN(C/C=C/c3ccc(F)cc3)CC2)cc1)N1CCCCC1	inactive
COc1ccc(CCNC(=S)NC(=O)/C=C/c2ccc(C)cc2)cc1OC	inactive
COc1ccc(C2SCCN2S(=O)(=O)c2ccccc2)cc1OC (configuration not stated)	7.25 (active)
COc1ccc(C(=O)NNC(=S)NC(=O)c2ccccc2)cc1	inactive
CC(C)C(=O)NCC(c1cccs1)S(=O)(=O)c1ccc(F)cc1 (configuration not stated)	inactive
COc1cccc(OC)c1C(=O)Nc1sc2c(c1C(N)=O)CCCC2	inactive
Cc1cc(C(=O)Nc2ccccc2N2CCOCC2)c2ccccc2n1	inactive
CCCC(=O)OCC(=O)Nc1cc(Cl)ccc1[N+](=O)[O-]	9.84 (active)
C/C(=N\NS(=O)(=O)c1cccc([N+](=O)[O-])c1)c1cc2ccccc2o1	8.87 (active)
O=C(O)C1=CCCN(CCON=C(c2ccccc2)c2ccccc2)C1	inactive
COc1c(C(C)C)oc2cc3oc(=O)ccc3cc12	9.1 (active)
O=C(Oc1ccc(F)cc1)N1CCOCC1	inactive
Cc1ccc(C)c(-c2nnc(NC(=O)CS(=O)(=O)c3ccccc3)o2)c1	inactive
